# PubChem BioAssay
# Values joined by “and” are separate entries in the source; they are usually repeats but may differ in a detail not shown here. Equal entries are not always repeated. Active and inactive are the calls of the source.
# What was measured:
# [1] = system: PRMT1 (protein arginine N-methyltransferase 1); test: PRMT1 binders on small-molecule microarrays, primary screen, biochemical, small-molecule microarray, 635 nm fluorescence (AID 1088); conditions: small-molecule microarray binding, higher = more signal;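 further: binding of Prmt1 protein to compounds spotted on small-molecule microarray slides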
# [2] = yeast growth modulation, basal conditions, primary screen, YJM789 clinical isolate, OD600, 24 h (AID 1089);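 further: growth of clinical yeast isolate S. cerevisiae YJM 789 seeded 1000 cells per well; test concentration not given here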; conditions: S. cerevisiae YJM789 growth, higher = more signal, called active from +8 up or from −8 down
# [3] = fission yeast growth modulation, primary screen, strain 972, OD600, 24 h, no modulator (AID 1090);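 further: basal condition with compound alone and no growth modifier present; test concentration not given here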; conditions: S. pombe 972 growth, higher = more signal, called active from +8 up or from −8 down
# [4] = S. cerevisiae growth modulation with rapamycin, primary screen, strain BY4716, OD600, 96 h (AID 1091); conditions: higher = more signal, called active from +8 up or from −8 down; further: test concentration not given here
# [5] = target: Torsin-1A-interacting protein 2 (Homo sapiens) (UniProt Q8NFQ8); test: LULL1 binders on small-molecule microarray, primary screen, cell lysate, human LULL1 lysate, 635/667 nm fluorescence (AID 1092); conditions: hLULL1 lysate binding, 635 nm fluorescence, higher = more signal;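 further: probe is lysate of COS7 cells overexpressing human LULL1; score merges per-feature 667 nm fluorescence with signal-to-noise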
# [6] = E. coli growth modulation, two-sided OD650, primary screen, E. coli filamentation project, strain DRC41, 24 h (AID 1093); conditions: OD650, 24 h, higher = more signal, called active from +8 up or from −8 down;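 further: MC1000 strain lacking acrAB efflux and sulA so SOS filamentation is blocked; test concentration not given here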
# [7] = small-molecule microarray binders of probe aLefty2, primary screen, biochemical, biotinylated probe, 635/667 nm fluorescence (AID 1094); conditions: higher = more signal;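 further: score merges spot fluorescence near 667 nm with spot signal-to-noise ratio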
# [8] = system: Noggin (protein binding on small-molecule microarray); test: Noggin binders on small-molecule microarray, primary screen, biochemical, 635/667 nm fluorescence (AID 1095); conditions: 635 nm fluorescence, higher = more signal;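 further: score merges 667 nm feature fluorescence with signal to noise over triplicate slides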
# [9] = target: Neurogenic locus notch homolog protein 3 (Homo sapiens) (UniProt Q9UM47); test: NOTCH3 binders on small-molecule microarray, primary screen, biochemical, 635/667 nm fluorescence (AID 1096); conditions: NOTCH3 binding, 635 nm fluorescence, higher = more signal
# [10] = small-molecule microarray binders of probe aEGFR, primary screen, biochemical, biotinylated probe, 635/667 nm fluorescence (AID 1097); conditions: higher = more signal;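 further: probe is a biotinylated anti-EGFR antibody binding compounds printed on slides; score combines fluorescence near 667 nm and signal to noise of each spot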
# [11] = system: Plasmodium falciparum Sir2 (PF13_0152, Sir2A); test: pfSir2 binders on small-molecule microarrays, primary screen, biochemical, small-molecule microarray, 635 nm fluorescence (AID 1098); conditions: small-molecule microarray binding, fluorescence 635 nm; higher = more signal;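 further: score merges spot fluorescence intensity with its signal-to-noise ratio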
# [12] = small-molecule microarray binders of probe aDKK1, primary screen, biochemical, biotinylated probe, 635/667 nm fluorescence (AID 1099); conditions: higher = more signal;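 further: score merges 667nm spot fluorescence with signal to noise across triplicate slides; reference of the scale not given here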
# [13] = small-molecule microarray binders of probe aCHRDL2, primary screen, biochemical, biotinylated probe, 635/667 nm fluorescence (AID 1100); conditions: higher = more signal
# [14] = splicing luciferase reporter signal modulators, primary screen, spliceosome inhibition project, cell-based, HEK293, splice +/- reporter (AID 1101); conditions: luminescence, 24 h, higher = more signal, called active from +8 up or from −8 down;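 further: HEK293 cells carrying a splicing-competent luciferase reporter gene; test concentration not given here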
# [15] = target: Fibroblast growth factor 10 (Homo sapiens) (UniProt O15520); test: FGF10 binders on small-molecule microarrays, primary screen, biochemical, small-molecule microarray, 635 nm fluorescence (AID 1102); conditions: FGF10 binding, fluorescence 635 nm, higher = more signal
# [16] = system: glycogen synthase kinase-3 (GSK3A per assay name; protocol says GSK3B); test: GSK3 binders on small-molecule microarrays, primary screen, biochemical, small-molecule microarray, 635 nm fluorescence, GSK3A (AID 1103); conditions: small-molecule microarray binding, fluorescence 635 nm; higher = more signal; further: the record names both GSK3A and GSK3B
# [17] = target: Epidermal growth factor receptor (Homo sapiens) (UniProt P00533); test: EGFR binders on small-molecule microarrays, primary screen, biochemical, small-molecule microarray, 635 nm fluorescence (AID 1104); conditions: EGFR binding, higher = more signal;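 further: score merges 667 nm emission intensity with spot signal to noise over triplicate slides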
# [18] = target: Follistatin-related protein 3 (Homo sapiens) (UniProt O95633); test: FSTL3 binders on small-molecule microarrays, primary screen, biochemical, small-molecule microarray, 635 nm fluorescence (AID 1105); conditions: FSTL3 binding, higher = more signal;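 further: score merges emission near 667 nm and signal to noise per printed spot across three slides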
# [19] = target: Dickkopf-related protein 1 (Homo sapiens) (UniProt O94907); test: DKK1 binders on small-molecule microarrays, primary screen, biochemical, small-molecule microarray, 635 nm fluorescence scan (AID 1106); conditions: DKK1 binding, higher = more signal;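 further: score merges emission near 667 nm with signal to noise over three replicate slides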
# [20] = system: Inhibin beta A chain (activin A); test: INHBA (activin A) binders on microarrays, primary screen, biochemical, small-molecule microarray, 635 nm fluorescence scan (AID 1107); conditions: small-molecule microarray binding, higher = more signal;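 further: mouse activin A protein probed at 4.33 µg/mL on printed slides; score merges bound-protein fluorescence near 667 nm with spot signal-to-noise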
# Torsin-1A-interacting protein 2 (Homo sapiens), sequence (Q8NFQ8 whole entry, looked up): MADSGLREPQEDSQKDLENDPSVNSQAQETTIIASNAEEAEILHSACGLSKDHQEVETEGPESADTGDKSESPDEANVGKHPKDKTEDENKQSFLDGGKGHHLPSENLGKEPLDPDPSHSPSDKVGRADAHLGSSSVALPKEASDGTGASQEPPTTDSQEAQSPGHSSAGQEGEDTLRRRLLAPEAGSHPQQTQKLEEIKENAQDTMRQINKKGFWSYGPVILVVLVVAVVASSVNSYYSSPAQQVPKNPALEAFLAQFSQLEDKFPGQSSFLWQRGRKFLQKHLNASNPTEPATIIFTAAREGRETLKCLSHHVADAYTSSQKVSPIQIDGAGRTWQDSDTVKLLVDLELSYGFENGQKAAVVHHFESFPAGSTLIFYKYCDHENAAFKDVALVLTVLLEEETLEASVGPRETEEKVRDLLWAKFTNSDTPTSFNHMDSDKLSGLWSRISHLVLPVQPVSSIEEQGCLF
# Neurogenic locus notch homolog protein 3 (Homo sapiens), sequence (Q9UM47 whole entry, looked up): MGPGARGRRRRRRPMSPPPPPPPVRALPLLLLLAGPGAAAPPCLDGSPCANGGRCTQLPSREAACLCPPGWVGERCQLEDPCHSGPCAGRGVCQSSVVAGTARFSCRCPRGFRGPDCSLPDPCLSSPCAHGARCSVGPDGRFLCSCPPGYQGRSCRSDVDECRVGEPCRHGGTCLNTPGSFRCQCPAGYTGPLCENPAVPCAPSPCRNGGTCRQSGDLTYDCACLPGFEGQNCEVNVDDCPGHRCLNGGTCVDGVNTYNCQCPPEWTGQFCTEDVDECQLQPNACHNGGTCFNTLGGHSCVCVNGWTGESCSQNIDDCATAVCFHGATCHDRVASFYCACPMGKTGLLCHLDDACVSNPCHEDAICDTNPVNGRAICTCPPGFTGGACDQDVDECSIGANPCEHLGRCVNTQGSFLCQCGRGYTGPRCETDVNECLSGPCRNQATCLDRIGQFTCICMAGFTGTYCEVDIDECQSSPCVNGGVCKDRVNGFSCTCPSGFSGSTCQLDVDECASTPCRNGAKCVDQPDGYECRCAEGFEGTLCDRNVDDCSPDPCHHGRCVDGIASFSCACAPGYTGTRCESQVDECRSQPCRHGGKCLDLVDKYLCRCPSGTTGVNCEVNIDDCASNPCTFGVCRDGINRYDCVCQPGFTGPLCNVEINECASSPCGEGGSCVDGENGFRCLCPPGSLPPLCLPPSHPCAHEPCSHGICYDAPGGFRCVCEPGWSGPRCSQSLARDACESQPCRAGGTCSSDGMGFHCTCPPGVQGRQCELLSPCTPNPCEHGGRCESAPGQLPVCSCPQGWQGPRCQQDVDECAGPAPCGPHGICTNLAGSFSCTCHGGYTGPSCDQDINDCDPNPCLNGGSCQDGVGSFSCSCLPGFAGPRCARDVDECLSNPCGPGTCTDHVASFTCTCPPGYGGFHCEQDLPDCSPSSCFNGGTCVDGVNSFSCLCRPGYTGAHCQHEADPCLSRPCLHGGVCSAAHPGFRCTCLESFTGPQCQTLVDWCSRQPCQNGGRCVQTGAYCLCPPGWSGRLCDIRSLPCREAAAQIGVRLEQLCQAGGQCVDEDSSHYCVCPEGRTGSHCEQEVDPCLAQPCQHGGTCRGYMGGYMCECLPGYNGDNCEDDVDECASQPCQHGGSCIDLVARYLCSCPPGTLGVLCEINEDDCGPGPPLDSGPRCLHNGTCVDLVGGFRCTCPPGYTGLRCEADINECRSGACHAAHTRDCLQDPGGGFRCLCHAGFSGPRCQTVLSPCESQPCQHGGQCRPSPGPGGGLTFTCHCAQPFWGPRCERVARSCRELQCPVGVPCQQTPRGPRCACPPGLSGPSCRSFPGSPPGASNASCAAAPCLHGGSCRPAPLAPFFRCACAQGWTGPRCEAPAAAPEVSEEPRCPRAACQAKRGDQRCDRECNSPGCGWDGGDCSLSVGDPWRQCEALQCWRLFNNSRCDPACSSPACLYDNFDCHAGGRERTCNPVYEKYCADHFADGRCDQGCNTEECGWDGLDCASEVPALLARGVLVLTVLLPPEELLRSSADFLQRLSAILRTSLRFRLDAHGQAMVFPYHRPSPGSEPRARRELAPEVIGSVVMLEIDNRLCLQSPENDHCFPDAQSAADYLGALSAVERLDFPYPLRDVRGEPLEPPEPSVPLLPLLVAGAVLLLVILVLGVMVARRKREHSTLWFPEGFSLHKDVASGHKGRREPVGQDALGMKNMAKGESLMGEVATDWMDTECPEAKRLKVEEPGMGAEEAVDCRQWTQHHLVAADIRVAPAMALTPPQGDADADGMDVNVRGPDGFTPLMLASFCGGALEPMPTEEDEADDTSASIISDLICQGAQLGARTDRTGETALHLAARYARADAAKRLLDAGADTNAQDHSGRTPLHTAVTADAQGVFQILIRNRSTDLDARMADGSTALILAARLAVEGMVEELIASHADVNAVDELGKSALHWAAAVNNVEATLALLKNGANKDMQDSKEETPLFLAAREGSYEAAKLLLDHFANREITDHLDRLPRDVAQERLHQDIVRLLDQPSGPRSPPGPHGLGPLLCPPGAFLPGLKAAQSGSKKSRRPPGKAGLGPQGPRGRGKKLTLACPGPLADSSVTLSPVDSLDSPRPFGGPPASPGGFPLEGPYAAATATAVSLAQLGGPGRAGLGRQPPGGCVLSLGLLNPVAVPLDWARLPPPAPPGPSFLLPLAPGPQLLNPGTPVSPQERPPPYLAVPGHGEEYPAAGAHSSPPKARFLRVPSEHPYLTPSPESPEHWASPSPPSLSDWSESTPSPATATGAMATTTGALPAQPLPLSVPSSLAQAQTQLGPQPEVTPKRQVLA
# Fibroblast growth factor 10 (Homo sapiens), sequence (O15520 whole entry, looked up): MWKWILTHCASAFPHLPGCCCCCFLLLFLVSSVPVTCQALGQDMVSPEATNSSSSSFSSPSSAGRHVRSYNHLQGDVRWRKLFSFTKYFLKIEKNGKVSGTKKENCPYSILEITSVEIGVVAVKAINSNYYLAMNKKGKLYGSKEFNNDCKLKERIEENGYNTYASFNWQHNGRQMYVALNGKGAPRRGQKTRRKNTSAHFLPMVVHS
# Dickkopf-related protein 1 (Homo sapiens), sequence (O94907 whole entry, looked up): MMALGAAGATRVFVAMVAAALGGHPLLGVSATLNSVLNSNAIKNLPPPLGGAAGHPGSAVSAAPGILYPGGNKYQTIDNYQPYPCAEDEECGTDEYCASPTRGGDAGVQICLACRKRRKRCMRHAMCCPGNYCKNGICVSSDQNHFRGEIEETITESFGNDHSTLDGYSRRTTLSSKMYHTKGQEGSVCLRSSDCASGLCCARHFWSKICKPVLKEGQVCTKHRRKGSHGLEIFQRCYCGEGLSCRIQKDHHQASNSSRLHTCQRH
# Epidermal growth factor receptor (Homo sapiens), sequence (P00533 whole entry, looked up): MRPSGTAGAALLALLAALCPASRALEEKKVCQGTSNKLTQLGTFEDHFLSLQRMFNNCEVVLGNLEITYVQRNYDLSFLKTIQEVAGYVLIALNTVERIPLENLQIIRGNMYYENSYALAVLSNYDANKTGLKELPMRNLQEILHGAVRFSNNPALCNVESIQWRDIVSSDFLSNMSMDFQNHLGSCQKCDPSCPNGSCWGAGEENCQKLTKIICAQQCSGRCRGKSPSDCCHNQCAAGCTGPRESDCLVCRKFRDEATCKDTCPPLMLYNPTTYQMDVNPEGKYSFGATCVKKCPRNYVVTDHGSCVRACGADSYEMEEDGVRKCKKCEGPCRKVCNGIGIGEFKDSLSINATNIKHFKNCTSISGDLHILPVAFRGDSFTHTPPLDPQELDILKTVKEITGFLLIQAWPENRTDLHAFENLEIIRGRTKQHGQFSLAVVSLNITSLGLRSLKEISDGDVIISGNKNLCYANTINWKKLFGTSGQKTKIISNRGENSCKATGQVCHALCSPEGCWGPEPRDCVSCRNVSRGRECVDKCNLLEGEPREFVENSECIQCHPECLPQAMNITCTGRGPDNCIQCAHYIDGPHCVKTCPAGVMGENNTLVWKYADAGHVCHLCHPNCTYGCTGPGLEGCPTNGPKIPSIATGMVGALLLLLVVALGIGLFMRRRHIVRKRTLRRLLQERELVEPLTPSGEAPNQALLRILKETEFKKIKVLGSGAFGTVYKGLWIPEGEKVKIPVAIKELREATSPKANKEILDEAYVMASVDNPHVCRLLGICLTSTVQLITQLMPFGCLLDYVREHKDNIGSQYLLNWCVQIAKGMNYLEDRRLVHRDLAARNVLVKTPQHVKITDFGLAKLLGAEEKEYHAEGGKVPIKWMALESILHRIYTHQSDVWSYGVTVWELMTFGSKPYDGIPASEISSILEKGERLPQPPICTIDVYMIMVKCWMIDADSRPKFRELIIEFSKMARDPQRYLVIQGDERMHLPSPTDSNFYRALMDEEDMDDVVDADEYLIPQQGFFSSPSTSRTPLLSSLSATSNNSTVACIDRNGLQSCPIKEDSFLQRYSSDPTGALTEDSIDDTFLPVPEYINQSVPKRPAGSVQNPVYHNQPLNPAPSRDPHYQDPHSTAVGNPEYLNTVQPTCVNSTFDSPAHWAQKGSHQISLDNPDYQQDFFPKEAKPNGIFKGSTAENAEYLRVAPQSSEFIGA
# Follistatin-related protein 3 (Homo sapiens), sequence (O95633 whole entry, looked up): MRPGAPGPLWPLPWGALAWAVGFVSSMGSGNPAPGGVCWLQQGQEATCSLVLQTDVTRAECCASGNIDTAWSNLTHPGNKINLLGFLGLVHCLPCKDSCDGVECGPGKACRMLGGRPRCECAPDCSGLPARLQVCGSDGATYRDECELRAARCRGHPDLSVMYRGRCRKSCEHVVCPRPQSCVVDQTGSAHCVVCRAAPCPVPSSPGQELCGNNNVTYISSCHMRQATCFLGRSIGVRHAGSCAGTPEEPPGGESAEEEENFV
SMILES,composite z-score [1],z-score [2],z-score [3],z-score [4],composite z-score [5],z-score [6],composite z-score [7],composite z-score [8],composite z-score [9],composite z-score [10],composite z-score [11],composite z-score [12],composite z-score [13],z-score [14],composite z-score [15],composite z-score [16],composite z-score [17],composite z-score [18],composite z-score [19],composite z-score [20]
CCOC(=O)[C@H](CC(C)C)NC(=O)CCC1CC(OC(=O)NCc2cccc3ccccc23)CC2(CCCC(COC(=O)NCc3ccccc3)O2)O1 (stereo not given in full),-0.0282,-1.11 (inactive),-0.0838 (inactive),-0.395 (inactive),-0.393,-0.548 (inactive),-0.221,0.306,0.156,-0.182,0.929,-0.299,-0.103,-2.18 (inactive),-0.242,-0.97,-0.152,-0.499,-0.311,0.493
COC(=O)C1=C(C)N(Cc2ccccc2)[C@]23O[C@](C(=O)OC)(C(=O)N2[C@@H]1c1ccccc1)[C@H]1CCCC(=O)[C@H]13,-0.0081 and 0.249,0.563 (inactive) and 0.21 (inactive),-1.79 (inactive) and -1.07 (inactive),-1.95 (inactive) and -0.557 (inactive),0.164 and -0.142,0.302 (inactive) and -0.824 (inactive),-0.102 and -0.132,0.0709 and 0.413,0.31 and 0.604,0.173 and -0.0497,0.355 and 0.285,0.0172 and -0.338,-0.298 and -0.45,-0.0479 (inactive) and -1.41 (inactive),0.526 and 0.72,0.201 and 0.287,0.218 and 0.506,0.336 and 0.515,0.421 and 0.508,0.518 and 0.15
C=CCN(C(=O)C1N(CCOCCO)C(=O)C2C(C(=O)O)C3C=CC21O3)c1ccc(OC)cc1 (stereo not given),-0.968 and -2.33,-0.248 (inactive) and -0.0945 (inactive),-0.188 (inactive) and -0.571 (inactive),-0.348 (inactive) and -0.662 (inactive),-0.408 and 1.86,0.612 (inactive) and 1.52 (inactive),-0.158 and 0.0873,-1.79 and -3.14,-0.59 and -0.715,-0.348 and -0.276,-0.703 and 0.492,0.0448 and 0.214,0.787 and 1.07,0.503 (inactive) and 0.116 (inactive),-1.53 and -1.43,-0.805 and -0.855,-1.33 and -3.15,-2.58 and -2.06,-1.83 and -2.76,-3.52 and -4.08
C=CCN(CCCC)C(=O)C(c1cccs1)N(C(=O)/C=C\C(=O)O)c1c(Cl)cccc1CO (stereo not given),-0.663 and -0.538,0.135 (inactive) and 0.537 (inactive),-0.266 (inactive) and 1.12 (inactive),-0.548 (inactive) and -0.522 (inactive),0.376 and 0.744,0.224 (inactive) and -0.174 (inactive),0.148 and -0.235,-1.97 and -2.53,-2.02 and -1.33,-0.451 and -0.328,0.129 and 1.61,-0.0631 and -0.131,1.25 and 0.906,0.173 (inactive) and 0.771 (inactive),-2.81 and -1.97,-0.944 and -0.892,-2.16 and -2.02,-1.44 and -2.65,-3.42 and -2.44,-3.52 and -2.04
C=C[C@H](OC)[C@@H](O)c1ccc(OCCO)cc1,-0.801 and -0.822,-0.146 (inactive) and 0.665 (inactive),0.363 (inactive) and -0.412 (inactive),0.573 (inactive) and 0.329 (inactive),-0.517 and -0.64,-0.0467 (inactive) and 0.606 (inactive),-0.242 and -0.0736,-2.2 and -1.82,-1.56 and -0.724,-0.313 and -0.314,0.972 and 1.8,-0.458 and -0.428,0.915 and 0.789,-0.957 (inactive) and -0.233 (inactive),-1.07 and -0.623,-1.69 and -0.885,-2.13 and -1.16,-1.95 and -1.72,-1.55 and -0.654,-0.731 and -1.25
CCOC(=O)C[C@H]1[C@H](OC(=O)c2ccccc2-c2ccccc2)[C@@H](NC(=O)Cc2ccc(OC)cc2)c2cc(OCCCO)ccc2N1C(=O)c1ccc2ccccc2n1,-0.557 and 0.587,-0.321 (inactive) and -0.249 (inactive),-0.0002 (inactive) and -0.478 (inactive),-0.411 (inactive) and 0.456 (inactive),0.347 and 0.379,2.43 (inactive) and 1.41 (inactive),-0.0953 and 0.0397,0.248 and 0.329,0.0452 and 0.418,-0.0107 and 0.182,0.108 and 0.154,-0.114 and 0.575,0.0078 and 0.468,-0.472 (inactive) and -0.891 (inactive),0.43 and 0.682,0.0554 and 0.185,0.219 and -0.108,0.0539 and 0.0407,0.404 and 0.209,0.773 and 0.105
CCOC(=O)[C@H](Cc1ccccc1)NC(=O)CCC1CC(OC(=O)NCc2cccc3ccccc23)CC2(CCCC(COC(=O)NCCCN3CCCC3=O)O2)O1 (stereo not given in full),1.21,-1.18 (inactive),0.134 (inactive),-0.896 (inactive),2.01,-0.288 (inactive),-0.148,0.692,1.01,-0.0578,0.513,-0.104,-0.517,-1.09 (inactive),0.447,0.901,0.405,0.804,0.866,-0.0698
